Screening results: PubChem, several laboratories
Ba/F3 V617F tox: reduce viability of Ba/F3 cells dependent on JAK2V617F; Ba/F3 EpoR-JAK2V617F viability, ATP luminescence; inhibition, % at 5.6 µM; 220,000 tested, 1.1% active;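 active means inhibition above the campaign mean plus 3 SD over all tested compounds, cut at about 24% in these data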;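 further: cytokine-independent growth of Ba/F3 cells driven by EpoR plus mutant JAK2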
aSyn 5UTR inh: 5' untranslated region of α-synuclein, MLPCN primary screen. alpha-synuclein 5'UTR reporter, inhibitor activity. inhibition, % (tested at 7.5 µM). 300,000 tested, 0.82% active. AID 1813; in the data active means inhibition above about 60%;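 further: H4 neuroglioblastoma cells stably carrying SNCA 5'UTR luciferase fusion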
APP 5UTR inh: APP translation inhibition; inhibition, % at 2 µM; SH-SY5Y APP 5'UTR-luciferase reporter, luminescence; AID 1285; 190,000 tested, 0.82% active;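 active means inhibition above a set limit, derived from the sample mean plus 3 SD, cut at about 45% in these data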
KLF5 inh: kruppel-like factor 5 inhibition; AID 1700; inhibition, % at 5 µM; DLD-1 KLF5 promoter-luciferase reporter, luminescence; 290,000 tested, 0.23% active;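 active means inhibition above a per-plate limit of that plate's mean compound inhibition plus 3 SD, cut at about 60% in these data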;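 further: higher means less KLF5 promoter-driven luciferase light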
BaF3 tox: parental Ba/F3 viability inhibition as JAK2V617F counter-screen; inhibition, % at 5.6 µM; CellTiter-Glo ATP luminescence; 220,000 tested, 1.1% active;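 active means inhibition above a per-campaign cutoff, the mean inhibition of all tested compounds plus 3 SD, cut at about 27% in these data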
IEC-6 tox: kills IEC-6 intestinal cells in KLF5 counter-screen. IEC-6 cytotoxicity, luminescence viability. inhibition, % at 5 µM. 290,000 tested, 0.78% active. AID 1825; in the data active means inhibition above about 22%
Of the large screens only hits and unclear results are named; the others gave an inactive call. Most compounds without a hit are left out; they make up all but 2.2% or so of the library.

OC(c1cc(-c2ccc(C(F)(F)F)cc2)nc(C(F)(F)F)c1)C1CCCCN1 (configuration not stated)	Ba/F3 V617F tox 96, aSyn 5UTR inh 103, BaF3 tox 53, IEC-6 tox 40 (no result: APP 5UTR inh)
COc1ccc(S(=O)(=O)Nc2ccccn2)cc1	none (no result: Ba/F3 V617F tox, APP 5UTR inh, BaF3 tox)
Oc1c(C(c2ccccc2Cl)N2CCCC2)ccc2cccnc12 (configuration not stated)	Ba/F3 V617F tox 82.7, aSyn 5UTR inh 97.3, KLF5 inh 73.3, BaF3 tox 68.4
COc1ccc(C(=O)c2no[n+]([O-])c2C(=O)c2ccc(OC)cc2)cc1	none
O=C(CN(c1ccc(Cl)cc1)S(=O)(=O)c1ccc(Cl)c([N+](=O)[O-])c1)NCCc1ccccc1	aSyn 5UTR inh 106
CCOC(=O)C1=C(c2ccccc2)N=C2SCC(=O)N2C1c1cccc(OC)c1 (configuration not stated)	APP 5UTR inh 61
O=C(Nc1ccc(N2CCOCC2)cc1)C1(c2ccc(Cl)cc2)CCC1	none
COc1ccc(/C=N/NS(=O)(=O)c2ccc(C)cc2)cc1OC(=O)c1ccccc1	none (no result: aSyn 5UTR inh)
CCCNC(=O)c1ccc2c(=O)c(O)c(-c3ccc(F)cc3)[nH]c2c1	aSyn 5UTR inh 81 (no result: Ba/F3 V617F tox, APP 5UTR inh, KLF5 inh, BaF3 tox, IEC-6 tox)
CCCN1CNC(=S)N(c2ccc(C(=O)OCC)cc2)C1	none
CN(C)c1cc(Nc2ccc(O)cc2)c([N+](=O)[O-])c2nonc12	none (no result: APP 5UTR inh)
CN(C)CCCN(C(=O)CCOc1ccccc1)c1nc2ccc(F)cc2s1	Ba/F3 V617F tox 26 (no result: aSyn 5UTR inh)
CCCN(CCC)S(=O)(=O)c1ccc(C(=O)Nc2nnc(CSC)o2)cc1	none
CN(C)c1ccc(C=C(c2nnnn2-c2ccccc2)c2nnnn2-c2ccccc2)cc1	none
CNc1nc(-c2ccccn2)nnc1-c1ccccc1	none
Cc1ccc(C(C)C)c(OCc2nn(CC(=O)c3ccc(OC(F)F)cc3)c3[n+]2CCCCC3)c1	Ba/F3 V617F tox 49, BaF3 tox 30
CC1CCCCN1C(=O)COC(=O)c1cc([N+](=O)[O-])ccc1N1CCOCC1 (configuration not stated)	none (no result: Ba/F3 V617F tox, APP 5UTR inh, KLF5 inh, BaF3 tox, IEC-6 tox)
CC(C)COC(=O)N1CCCC1C(=O)Nc1nccs1 (configuration not stated)	none
CN(C)c1ccc(N=Nc2ccc(C(=O)O)cc2)cc1	aSyn 5UTR inh 64 (no result: Ba/F3 V617F tox, APP 5UTR inh, BaF3 tox)
CCCNC(=O)COc1ccc(-c2nn(C)c(=O)c3ccccc23)cc1	none (no result: Ba/F3 V617F tox, APP 5UTR inh, BaF3 tox)
CSc1ccc(C2NN=C(c3ccccc3)S2)cc1 (configuration not stated)	aSyn 5UTR inh 68 (no result: Ba/F3 V617F tox, APP 5UTR inh, KLF5 inh, BaF3 tox, IEC-6 tox)
Cc1cccc(Cc2nnc(CCC(=O)N3CCCC(CN4CCOCC4)C3)o2)c1 (configuration not stated)	none
COc1ccc(N2C(N)=NC(N)=NC23CCCC3)cc1	Ba/F3 V617F tox 57, BaF3 tox 64
Cn1cccc1CNCc1ccccc1Cl	none
COc1ccc(NS(=O)(=O)c2cccc(C(=O)NNC(=O)COc3ccccc3)c2)cc1	none (no result: Ba/F3 V617F tox, APP 5UTR inh, KLF5 inh, BaF3 tox, IEC-6 tox)
Cc1ccc(S(=O)(=O)n2[nH]c(=O)cc2NC(=O)c2cccs2)cc1	Ba/F3 V617F tox 26, BaF3 tox 35
Cc1ccc(N=Cc2cc(Cl)cc(Cl)c2O)nc1	none
N/C(=N/O)c1ccccc1N1CCC(Cc2ccccc2)CC1	Ba/F3 V617F tox 72, BaF3 tox 69
C=C(C)C1CC=C(C)/C(=N/NC(=O)COc2ccc(Cl)cc2)C1 (configuration not stated)	none
COc1ccc(Cl)cc1NC(=O)CN1CCN(S(=O)(=O)N2CCC(C)CC2)CC1	none (no result: Ba/F3 V617F tox, APP 5UTR inh, BaF3 tox)
O=C(Nc1ccc(Nc2ccccc2)cc1)C(Cl)(Cl)Cl	BaF3 tox 50.2
CCC(C)n1ncn(-c2ccc(N3CCN(c4ccc(OCC5COC(Cn6cncn6)(c6ccc(Cl)cc6Cl)O5)cc4)CC3)cc2)c1=O (configuration not stated)	aSyn 5UTR inh 100 (no result: APP 5UTR inh)
COc1ccc(CN(C)Cc2nc(Cc3cccc(F)c3)no2)c2cccnc12	Ba/F3 V617F tox 46.3, BaF3 tox 61.9
COCCn1c(=O)c2c(nc3n2CC(C)CN3CCc2ccccc2)n(C)c1=O (configuration not stated)	aSyn 5UTR inh 67.2 (no result: Ba/F3 V617F tox, APP 5UTR inh, BaF3 tox)
COc1ccc(-n2nc(C(=O)NCC(=O)NCCC3=CCCCC3)c3ccccc3c2=O)cc1OC	none (no result: Ba/F3 V617F tox, APP 5UTR inh, BaF3 tox)
C/C(=N\NC(=O)c1c[nH]c2ccccc12)c1ccccn1	aSyn 5UTR inh 71.7, APP 5UTR inh 46.9
O=c1cc(O)nc(SCc2ccccc2)n1-c1ccccc1	none
COc1ccc(Br)cc1C(=O)N/N=C/c1ccc([N+](=O)[O-])cc1	none
O=S(=O)(c1ccc2c(c1)OCCO2)N1CCN(c2ncnc3sccc23)CC1	Ba/F3 V617F tox 44, BaF3 tox 78
COc1cccc(CSc2nc3ccccc3cc2C=O)c1	Ba/F3 V617F tox 50.1, aSyn 5UTR inh 71.0, APP 5UTR inh 89.2, BaF3 tox 35.6
COc1ccc(C(=O)Nn2c(CC(C)C)nc3cc(OC)c(OC)cc3c2=O)c(OC)c1	none (no result: Ba/F3 V617F tox, APP 5UTR inh, BaF3 tox)
CCOC(=O)c1c(C)[nH]c(-c2csc(N)n2)c1C	APP 5UTR inh 73 (no result: aSyn 5UTR inh)
Cc1csc(NC(=O)c2ccc(N3CCCC3=O)cc2)n1	aSyn 5UTR inh 101
Cc1ccc(-n2[nH]c(=O)c3cccnc32)cc1	none
CN(N=Nc1cccc([N+](=O)[O-])c1)c1cccc([N+](=O)[O-])c1	none
COc1ccccc1C(O)c1nccn1C (configuration not stated)	none
OCCN1CCN(CC/C=C2/c3ccccc3CSc3ccccc32)CC1	aSyn 5UTR inh 103.5 (no result: Ba/F3 V617F tox, APP 5UTR inh, KLF5 inh, BaF3 tox, IEC-6 tox)
CC(C)c1nc2sc3c(NCc4ccco4)ncnc3c2c2c1COC(C)(C)C2	aSyn 5UTR inh 71
COc1ccc(OC)c(Nc2nc(N)c([N+](=O)[O-])c(NC3CCCCC3)n2)c1	none (no result: Ba/F3 V617F tox, APP 5UTR inh, BaF3 tox)
CN(C(=O)COC(=O)c1ccc(=O)n(Cc2ccccc2)n1)C1CCS(=O)(=O)C1 (configuration not stated)	none (no result: Ba/F3 V617F tox, APP 5UTR inh, KLF5 inh, BaF3 tox, IEC-6 tox)
CC(C)[C@@H]1CC[C@@H](C)C[C@H]1OC(=O)C[n+]1cc(-c2ccc(Cl)cc2)n2c1CCCCC2	Ba/F3 V617F tox 98.0, BaF3 tox 85.2 (no result: APP 5UTR inh)
CCCN1C(=O)/C(=c2\s/c(=C3\C=Cc4ccccc4N3CC)c(=O)n2-c2ccccc2)SC1=S	none
CCOC(=O)c1ccc(N2CN(CC)CNC2=S)cc1	aSyn 5UTR inh 63.9
COc1ccc(COc2cc(-c3cccc(OC)c3)nc3ccc(N)cc23)cc1	Ba/F3 V617F tox 80.7, APP 5UTR inh 95.6, BaF3 tox 83.7
Cc1cc(C[n+]2ncsc2N)c2ncccc2c1	none (no result: APP 5UTR inh)
CCOCCOC(=O)c1[nH]c2c(c1C)C(=O)CC(c1cccs1)C2 (configuration not stated)	Ba/F3 V617F tox 80, aSyn 5UTR inh 85, APP 5UTR inh 93, KLF5 inh 77, BaF3 tox 80, IEC-6 tox 87
C=CC[n+]1c(-c2ccc(Cl)cc2Cl)csc1Nc1ccc(NC(C)=O)cc1	aSyn 5UTR inh 94
Clc1ccc(-c2cn(-c3ccc(Cl)cc3)c3[n+]2CCCCC3)cc1	Ba/F3 V617F tox 46, BaF3 tox 62 (no result: APP 5UTR inh)
CCn1c(C(=O)N2CCC(C(=O)NCc3ccc4c(c3)OCO4)CC2)cc2sccc21	none (no result: aSyn 5UTR inh)
O=C(N/N=C/c1ccco1)c1ccc(Br)o1	BaF3 tox 96
Cc1nc(C(=O)O)cc2c1[nH]c1ccccc12	none (no result: Ba/F3 V617F tox, APP 5UTR inh, KLF5 inh, BaF3 tox, IEC-6 tox)
CC1=CC(C)(C)Nc2ccccc21	aSyn 5UTR inh 91.8
CN1c2cccc3cccc(c23)N(C)C1(C)C	Ba/F3 V617F tox 27.3, BaF3 tox 57.6
COc1ccc(NC(=O)c2cccc([N+](=O)[O-])c2)cc1	none
CC(C)(C)C(=O)/C(=C\c1ccc([N+](=O)[O-])cc1)n1cncn1	Ba/F3 V617F tox 97, APP 5UTR inh 93, BaF3 tox 90, IEC-6 tox 23
O=C(CSc1ncccc1C(=O)O)c1ccccc1	none
CC(=O)N1/C(=C/c2ccc(N(C)C)cc2)C(=O)c2ccccc21	APP 5UTR inh 81
